Consider 17 compounds from PubChem BioAssay (EPA / NIEHS).

SMILES strings stand for the structures. Active and inactive are the calls of the source. How the source made its calls: active means hit-call score of the fitted dose curve at least 0.9, where 1 is the maximum; inactive means score below 0.9.

Read-out in assay [1]: Vascular endothelial growth factor receptor 2 (Homo sapiens) (UniProt P35968)
The experiment in a line: BSK_4H_VEGFRII: BioMAP Diversity Plus: 4H Assay for Vascular endothelial growth factor receptor 2 (VEGFR2) Biomarker Activity (AID 2283031).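 On AC50: cell-surface VEGFR2 protein level quantified by ELISA.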 The following applies: primary human endothelial cells (HUVEC); actives raise or lower the signal. An outline of the steps:
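HUVEC (human primary), 4H system; 24 h post-dose; VEGFRII by ELISA; bidirectional curve fit vs DMSO baseline; gain or loss of signal scored.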

Read-out in assay [2]: Human Leukocyte Antigen - DR isotype (HLADR), HLA-DRA (gene 3122)
Kind of assay: BSK_BE3C_HLADR: BioMAP Diversity Plus: BE3C Assay for Human Leukocyte Antigen - DR isotype (HLADR) Biomarker Activity (AID 2283032). The following applies: primary human bronchial epithelial cells; actives raise or lower the signal. In a few lines: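 Chemicals are dosed onto BE3C bronchial epithelial cultures of human origin and left 24 h. HLA-DR is then measured by ELISA, and the endpoint is fitted in both directions using DMSO as the activity baseline.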

Read-out in assay [3]: Vascular cell adhesion molecule 1 (VCAM1), VCAM1 (gene 7412)
Kind of assay: BSK_4H_VCAM1: BioMAP Diversity Plus: 4H Assay for Vascular cell adhesion molecule 1 (VCAM1) Biomarker Activity (AID 2283033).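 On outcome: cell-surface VCAM-1 protein measured by ELISA.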 The following applies: primary human endothelial cells (HUVEC); actives raise or lower the signal. An outline of the steps:
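Chemicals are added to primary human umbilical vein endothelial cells. After 24 h, VCAM-1 levels are measured by ELISA. Values come from bidirectional fitting referenced to DMSO.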

Read-out in assay [4]: Interferon-gamma inducible Protein 10 (IP10), CXCL10 (gene 3627)
Kind of assay: BSK_BE3C_IP10: BioMAP Diversity Plus: BE3C Assay for Interferon-gamma inducible Protein 10 (IP10) Biomarker Activity (AID 2283034). The following applies: primary human bronchial epithelial cells; actives raise or lower the signal. In a few lines: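 IP-10 quantified by ELISA serves as the endpoint. Cells: primary human bronchial epithelium, read 24 h after compound addition. Activity is derived by bidirectional fitting with DMSO as negative control.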

Read-out in assay [5]: Monokine induced gamma interferon (MIG), CXCL9 (gene 4283)
Kind of assay: BSK_BE3C_MIG: BioMAP Diversity Plus: BE3C Assay for Monokine induced gamma interferon (MIG) Biomarker Activity (AID 2283035).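 On outcome: MIG protein measured by ELISA in BE3C cultures after 24 h of dosing.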 The following applies: primary human bronchial epithelial cells; actives raise or lower the signal. An outline of the steps:
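Dose cells (human primary bronchial epithelial), incubate 24 h, quantify MIG by ELISA, then fit concentration–response in both directions relative to DMSO control.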

Read-out in assay [6]: Transforming growth factor beta 1 (TGFb1), TGFB1 (gene 7040)
The experiment in a line: BSK_BE3C_TGFb1: BioMAP Diversity Plus: BE3C Assay for Transforming growth factor beta 1 (TGFb1) Biomarker Activity (AID 2283036;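 on outcome: TGF-b1 protein level measured by ELISA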). Particulars: primary human bronchial epithelial cells; actives raise or lower the signal. In a few lines: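 Bronchial epithelial primary cells are treated with test chemical, then TGF-b1 is quantified by ELISA after 24 hours. Values derive from bidirectional fitting against DMSO, with cytotoxicity checked by SRB staining in parallel cultures.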

Read-out in assay [7]: Plasminogen activator inhibitor-1 (PAI1), SERPINE1 (gene 5054)
The experiment in a line: BSK_BE3C_PAI1: BioMAP Diversity Plus: BE3C Assay for Plasminogen activator inhibitor-1 (PAI1) Biomarker Activity (AID 2283037). Particulars: primary human bronchial epithelial cells; actives raise or lower the signal. In a few lines:
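Values derive from bidirectional fitting against DMSO baseline of PAI-1 levels, measured by ELISA in human bronchial epithelial cells 24 h after compound addition.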

Read-out in assay [8]: urokinase plasminogen activator (uPA), PLAU (gene 5328)
Kind of assay: BSK_BE3C_uPA: BioMAP Diversity Plus: BE3C Assay for urokinase plasminogen activator (uPA) Biomarker Activity (AID 2283038).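 On outcome: uPA protein level quantified by ELISA in cell cultures; uPA read one day after compound addition.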 The following applies: primary human bronchial epithelial cells; actives raise or lower the signal. In a few lines:
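ELISA read-out of uPA in human lung primary bronchial epithelial cultures, 24 h post-dosing. Gain or loss of signal fitted bidirectionally relative to DMSO baseline; cytotoxicity checked in parallel cultures via SRB total protein stain.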

Read-out in assay [9]: Urokinase-type plasminogen activator receptor (uPAR), PLAUR (gene 5329)
The experiment in a line: BSK_BE3C_uPAR: BioMAP Diversity Plus: BE3C Assay for Urokinase-type plasminogen activator receptor (uPAR) Biomarker Activity (AID 2283039).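 On outcome: uPAR protein level measured by ELISA on the cells; cells exposed to compound for one day before measurement.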 The following applies: primary human bronchial epithelial cells; actives raise or lower the signal. An outline of the steps:
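Steps: dose human primary bronchial epithelial cells, incubate 24 h, measure uPAR by ELISA, then fit gain- or loss-of-signal response bidirectionally relative to DMSO.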

Read-out in assay [10]: Interleukin-6 (IL6), IL6 (gene 3569)
The experiment in a line: BSK_CASM3C_IL6: BioMAP Diversity Plus: CASM3C Assay for Interleukin-6 (IL6) Biomarker Activity for (AID 2283040). The following applies: primary human coronary artery smooth muscle cells; actives raise or lower the signal.

In the case of `CC#Cc1cc(C)nc(Nc2ccccc2)n1`, the result in assay [1], in assay [2], in assay [4], in assay [5], in assay [6] and in [7] was inactive. The outcome in assay [8], in assay [9] and in assay [10] was inactive. Further, the AC50 in assay [3] was 18.1 µM (active).

With `CCC(C)(CC)c1cc(NC(=O)c2c(OC)cccc2OC)on1`, the result in assay [1], in [2], in [3], in [4], in assay [5] and in assay [6] was inactive. Moreover, the result in assay [7], in assay [8], in assay [9] and in assay [10] was inactive.

Consider `CN(C)CCO`, for which the outcome in [1], in [2], in assay [3], in assay [4], in [5] and in assay [6] was inactive. Also, the result in assay [7], in assay [8], in assay [9] and in [10] was inactive.

As to `O=S(=O)(O)C(F)(F)C(F)(F)C(F)(F)C(F)(F)F`, the result in assay [1], in assay [2], in assay [3], in [4], in assay [5] and in [6] was inactive. For the same compound, the result in assay [7], in assay [8], in assay [9] and in [10] was inactive.

Consider `c1ccc(-c2ccccc2)cc1`, for which the result in assay [2], in assay [3], in [4], in assay [5], in [6] and in assay [7] was inactive. For the same compound, the outcome in [8], in [9] and in assay [10] was inactive.

For `O=NN(c1ccccc1)c1ccccc1`, the outcome in [1], in [2], in assay [3], in assay [4], in assay [5] and in [6] was inactive. Moreover, the outcome in assay [7], in assay [8], in assay [9] and in [10] was inactive.

Turning to `N#Cc1ccc(N(CC(N)=O)CC(F)(F)F)cc1C(F)(F)F`, the result in assay [1], in [2], in assay [3], in assay [4], in [5] and in [6] was inactive. Also, the outcome in assay [7], in assay [8], in [9] and in [10] was inactive.

Take `CC(C)(c1ccccc1)c1ccc(O)cc1`: the outcome in [1], in assay [8], in assay [9] and in assay [10] was inactive. Moreover, the AC50 was 30.4 µM (active) in assay [2]; 32.1 µM (active) in [3]; 30.5 µM (active) in assay [4]; 32.2 µM (active) in assay [5]; 33.4 µM (active) in assay [6]; 34.1 µM (active) in assay [7].

For the compound `CCCCCCCCCc1ccc(O)cc1`, the half-maximal activity concentration (AC50) in [2] was 13.6 µM (active); in [3] it was 15.8 µM (active); in assay [4] it was 13.1 µM (active); in assay [5], 18.5 µM (active); in [6] it was 16.4 µM (active); in [7], 15.7 µM (active). For the same compound, the AC50 is 15.1 µM (active) in [8], 15.7 µM (active) in [9] and 27.8 µM (active) in [10].

Consider `CCCCCCCCCC[N+](C)(C)CCCCCCCCCC`, for which the AC50 was 2.01 µM (active) in assay [1]; 4.45 µM (active) in assay [2]; 5.48 µM (active) in assay [4]; 8.77 µM (active) in assay [5]; 5.35 µM (active) in assay [6]; 3.71 µM (active) in assay [7]. Besides, the figures for the AC50 in [8], in assay [9] and in [10] were 5.43 µM (active), 5.55 µM (active) and 4.9 µM (active), respectively.

Take `COc1ccc(O)c(C(C)(C)C)c1`: the outcome in [1], in assay [2], in assay [3], in [4], in [5] and in assay [7] was inactive. In addition, the outcome in assay [8], in assay [9] and in assay [10] was inactive.

For `Clc1ccc(C(c2ccccc2Cl)C(Cl)(Cl)Cl)cc1` (centres undefined), in assay [1], the AC50 was 17.2 µM (active). Moreover, the outcome in assay [2], in [4], in assay [5], in [6], in assay [7] and in assay [8] was inactive. Besides, the result in [9] and in assay [10] was inactive.

On to `Cc1ccccc1O`, for which the result in [1], in assay [2], in assay [3], in assay [4], in [5] and in assay [6] was inactive. The result in assay [7], in assay [8], in assay [9] and in assay [10] was inactive.

Consider `Cc1cc(O)ccc1Cl`, for which the outcome in assay [1], in assay [2], in [3], in [4], in assay [5] and in [6] was inactive. For the same compound, the result in assay [7], in assay [8], in [9] and in [10] was inactive.

For `O=C(NC(=O)c1c(F)cccc1F)Nc1cc(Cl)c(OC(F)(F)C(F)F)c(Cl)c1`, the result in assay [1], in assay [2], in assay [3], in assay [4], in assay [5] and in assay [6] was inactive. The result in assay [7], in [8], in [9] and in assay [10] was inactive.

For `Nn1cnnc1`, the outcome in assay [1], in [2], in assay [3], in assay [4], in assay [5] and in [6] was inactive. For the same compound, the outcome in [7], in [8], in assay [9] and in assay [10] was inactive.

For `Cc1cccc([N+](=O)[O-])c1`, the result in assay [2], in [3], in assay [4], in assay [5], in assay [6] and in assay [7] was inactive. For the same compound, the result in [8], in [9] and in [10] was inactive.

What is called AC50 is the midpoint of the concentration-response curve, whichever way the signal moves.
